Potency and outcome data for 20 compounds are collected here from PubChem BioAssay (NCATS).

Values without a mark were called inactive. Results filed as inconclusive are left out. The source made the active and inactive calls. The call rests on the fitted dose curve; in most records, active means well fitted curve in the direction sought with a large enough effect; inconclusive means small, poorly fitted or top-dose-only effect, or another doubt; inactive means no such curve, though single readings can be large; an effect the other way counts as inactive or inconclusive.

The target of assay [1] is Glutathione peroxidase 1 (Homo sapiens) (UniProt P07203). In words: Primary qHTS Assay for Inhibitors of Recombinant Selenoprotein Glutathione Peroxidase 1 (GPX1) (AID 1845191). Further: nearly all actives have a fitted effect of over 65% in size. In a few lines:
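NADPH consumption tracked by fluorescence at 340/450 nm between t=0 and t=15 min, room temperature. Final mix: 10 nM GPX1, 100 nM glutathione reductase, 1 mM GSH, 0.5 mM NADPH, 0.5 mM cumene hydroperoxide, 0.01% BSA; 30 min compound–enzyme preincubation.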

Assay [2] addresses Phospholipid hydroperoxide glutathione peroxidase GPX4 (Homo sapiens) (UniProt P36969). Description: Primary qHTS Assay for Inhibitors of Recombinant Selenoprotein Glutathione Peroxidase 4 (GPX4) (AID 1845192). Further: series mostly up to about 50 µM; nearly all actives have a fitted effect of over 65% in size. In a few lines: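 NADPH consumption followed by fluorescence at 340/450 nm, t=0 and after 15 min at room temperature. Reaction started with cumene hydroperoxide (0.5 mM final) after 30 min compound–GPX4 preincubation; final 200 nM GPX4, 100 nM GR, 1 mM GSH, 0.5 mM NADPH.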
For orientation: Quantitative high-throughput screening tests each substance at several concentrations.

In assay [3] the target is Luciferin 4-monooxygenase (Photinus pyralis) (UniProt P08659). In words: Primary firefly luciferase (FLuc) qHTS assay for identification of artifact compounds. (AID 1845220). Further: nearly all actives have a fitted effect of over 60% in size. Further: potency means the concentration at half of the fitted maximal effect. In a few lines:
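Compounds sat 15 min at room temperature with 10 uM luciferin and 10 uM ATP (pH 7.6 Tris acetate). Firefly luciferase (10 nM final) was then added, and luminescence was read 5 min later. Data normalized to no-enzyme and DMSO controls were Hill-fitted.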

Assay [4] can be described thus: Primary fluorescence-based thiol-reactive (MSTI) qHTS assay for identification of artifact compounds. (AID 1845221).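 Further: series mostly up to about 54 µM; thiol-reactive compounds lower the probe fluorescence signal; nearly all actives have a fitted effect of over 65% in size.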 In outline: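 One-hour, room-temperature, dark incubation of compound with 4 uM MSTI in PBS (pH 7.4, 2% DMSO) precedes a fluorescence read at 525 nm excitation, 598 nm emission; Hill-equation fitting yields concentration-response values.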
The test system of assay [5] is Nanoluciferase (engineered Oplophorus gracilirostris luciferase). Description: Primary Nanoluciferase (NLuc) qHTS assay for identification of artifact compounds. (AID 1845222). Further: series mostly up to about 54 µM. In a few lines:
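Luminescence from secreted NLuc (filtered, 1:55-diluted S16 cell medium) read 5 min after Nano-Glo substrate; compounds preincubated 15 min, RT. Hill fits of inhibition normalized to DMSO and no-enzyme.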

Assay [6] can be described thus: Primary redox qHTS assay for identification of artifact compounds. (AID 1845223). In a few lines:
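Redox-cycling detection via DTT (250 uM final) oxidation coupled to Amplex Red (25 uM)/HRP (250 mU/mL) in HBSS. 15 min preincubation plus 30 min after DTT, room temperature. Ex/Em 525/598 nm; 4-parameter Hill fit against DMSO and 10 uM DA3003.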

The target in assay [7] is Cytochrome P450 3A4 (Homo sapiens) (UniProt P08684). In words: qHTS for inhibitors of CYP3A4 against the NCATS DSHEA and TCM libraries (AID 1919971).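 Further: inhibition lowers luminescence from luciferin made by CYP3A4.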 In outline:
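Concentration-response screening with isoform-matched pro-luciferin substrates. The CYP reaction was initiated by NADPH regenerating solution and ran 30-45 min in darkness at room temperature.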

Assay [8] addresses Cytochrome P450 2D6 (Homo sapiens) (UniProt P10635). Description: qHTS for inhibitors of CYP2D6 against the NCATS DSHEA and TCM libraries (AID 1919972). In a few lines: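 CYP2D6 enzyme with pro-luciferin substrate in manufacturer buffer (typically 100 mM KPO4), preincubated 15 min RT with substances (most at 19.5 nM upward); NADPH regeneration system (1x) started 30–45 min RT reaction; P450-Glo luminescence read after 30 min; quinidine as intraplate control.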

Glutathione peroxidase 1 (Homo sapiens), sequence (P07203 whole entry, looked up): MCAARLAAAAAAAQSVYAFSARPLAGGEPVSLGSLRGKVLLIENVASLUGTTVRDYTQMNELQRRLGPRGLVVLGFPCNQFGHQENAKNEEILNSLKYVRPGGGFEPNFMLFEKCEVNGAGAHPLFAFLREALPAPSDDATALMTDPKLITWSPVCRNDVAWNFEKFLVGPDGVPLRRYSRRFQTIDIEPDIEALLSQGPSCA
Phospholipid hydroperoxide glutathione peroxidase GPX4 (Homo sapiens), sequence (P36969 whole entry, looked up): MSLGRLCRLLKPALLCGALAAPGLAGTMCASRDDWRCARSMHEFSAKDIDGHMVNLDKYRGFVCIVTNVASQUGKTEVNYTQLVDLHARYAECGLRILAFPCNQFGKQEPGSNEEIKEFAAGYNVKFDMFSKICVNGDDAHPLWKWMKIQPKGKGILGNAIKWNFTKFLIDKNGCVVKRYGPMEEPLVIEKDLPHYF
Cytochrome P450 2D6 (Homo sapiens), sequence (P10635 whole entry, looked up): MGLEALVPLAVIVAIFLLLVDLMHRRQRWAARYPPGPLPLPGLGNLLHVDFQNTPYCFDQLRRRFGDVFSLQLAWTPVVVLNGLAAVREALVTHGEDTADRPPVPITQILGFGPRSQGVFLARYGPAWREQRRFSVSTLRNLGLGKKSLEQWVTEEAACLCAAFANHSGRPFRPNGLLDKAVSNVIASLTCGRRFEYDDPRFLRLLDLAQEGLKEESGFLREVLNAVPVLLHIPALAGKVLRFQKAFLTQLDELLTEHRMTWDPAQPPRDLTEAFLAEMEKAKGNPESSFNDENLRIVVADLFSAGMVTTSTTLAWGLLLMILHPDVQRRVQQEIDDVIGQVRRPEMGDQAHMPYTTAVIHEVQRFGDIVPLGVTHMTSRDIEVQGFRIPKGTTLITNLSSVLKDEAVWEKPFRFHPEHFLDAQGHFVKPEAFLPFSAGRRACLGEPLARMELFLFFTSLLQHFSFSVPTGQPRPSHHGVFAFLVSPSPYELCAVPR
Cytochrome P450 3A4 (Homo sapiens), sequence (P08684 whole entry, looked up, canonical isoform): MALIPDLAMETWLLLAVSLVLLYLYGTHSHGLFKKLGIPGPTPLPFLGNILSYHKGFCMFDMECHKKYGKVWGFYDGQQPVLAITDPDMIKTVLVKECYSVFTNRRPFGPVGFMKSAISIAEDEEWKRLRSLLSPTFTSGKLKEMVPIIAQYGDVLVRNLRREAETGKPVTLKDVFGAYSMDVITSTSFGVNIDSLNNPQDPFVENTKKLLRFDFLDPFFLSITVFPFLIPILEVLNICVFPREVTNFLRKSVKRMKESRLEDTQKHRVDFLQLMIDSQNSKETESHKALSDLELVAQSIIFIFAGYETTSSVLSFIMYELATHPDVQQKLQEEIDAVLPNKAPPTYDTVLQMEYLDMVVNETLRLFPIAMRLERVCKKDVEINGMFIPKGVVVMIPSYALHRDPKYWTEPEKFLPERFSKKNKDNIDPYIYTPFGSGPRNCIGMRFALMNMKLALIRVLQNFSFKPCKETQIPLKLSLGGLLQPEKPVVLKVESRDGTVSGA

Consider `COc1cc2ncnc(N3CCC(Oc4cnc5ccccc5n4)C3)c2cc1OC` (configuration not stated), for which the Potency entry in assay [1], in assay [2], in assay [3], in assay [4], in assay [5] and in assay [6] was “inactive” in each case.

In the case of `C[C@H](NC(c1cccc(C[P+](=O)O)c1)[C@H](C)O)c1ccc(Cl)c(Cl)c1` (some centres not stated), the Potency result in assay [1], in assay [2], in assay [3], in assay [4], in assay [5] and in assay [6] was “inactive” in each case.

In the case of `COc1ccc2[nH]c3c(-c4cccc5ccccc45)nccc3c2c1`, the Potency result in assay [1], in assay [2], in assay [3], in assay [4], in assay [5] and in assay [6] was “inactive” each time.

Regarding `C/C(=C\CCC1(C)C2CCC(C2)C1(C)O)C(=O)O` (configuration not stated), the Potency entry in assay [1], in assay [2], in assay [3], in assay [4], in assay [5] and in assay [6] was “inactive” in each case.

Turning to `C=C1C(=O)O[C@H](CCC)[C@H]1C(=O)O`, the Potency entry in assay [1], in assay [2], in assay [3], in assay [4], in assay [5] and in assay [6] was “inactive” in each case.

With `O=C(O)[C@@H]1C[C@H]2C[C@@H](CCc3nn[nH]n3)CC[C@H]2CN1`, the Potency entry in assay [1], in assay [2], in assay [3], in assay [4], in assay [5] and in assay [6] was “inactive” throughout.

As to `O=C1NC(=O)C(c2cn(-c3ccccc3)nc2-c2ccc(F)cc2)N1` (configuration not stated), the Potency entry in assay [1], in assay [2], in assay [3], in assay [4] and in assay [6] was “inactive” in each case.

Consider `C[C@H]1CC[C@@H]2N(C1)C[C@@H]1[C@H]([C@@H](O)[C@H](O)[C@]3(O)[C@H]1C[C@@]14OC5(O)[C@@H](C[C@@H](O)[C@@H]31)[C@]4(C)CC[C@@H]5O)[C@]2(C)O`, for which the Potency entry in assay [1], in assay [2], in assay [3], in assay [4], in assay [5] and in assay [6] was “inactive” throughout.

Regarding `C[C@H](C/C=C/C(C)(C)O)[C@H]1CC[C@@]2(C)[C@@H]3[C@@H](O[C@@H]4O[C@H](CO)[C@@H](O)[C@H](O)[C@H]4O)C=C4C(CC[C@H](O)C4(C)C)[C@]3(C=O)CC[C@]12C` (some centres not stated), the Potency result in assay [1], in assay [2], in assay [3], in assay [4], in assay [5] and in assay [6] was “inactive” each time.

Regarding `COC(=O)CCSCc1ccc(-c2onc(C)c2NC(=O)OC(C)c2ccccc2Cl)cc1` (configuration not stated), the Potency result in assay [1], in assay [2], in assay [3], in assay [4] and in assay [6] was “inactive” in each case.

For the compound `CC(C)=CCC(O)/C(C)=C/CO[C@@H]1O[C@H](CO)[C@@H](O)[C@H](O)[C@H]1O` (some centres not stated), the Potency result in assay [1], in assay [2], in assay [3], in assay [4], in assay [5] and in assay [6] was “inactive” in each case. For the same compound, the compound was called inactive in assay [7] and in assay [8].

`CC1=CC(=O)C2C(C)(C)CCC[C@]2(C)[C@H]1CO` (some centres not stated): the Potency result in assay [1], in assay [2], in assay [3], in assay [4], in assay [5] and in assay [6] was “inactive” throughout.

As for `C[C@@H]1CC[C@@]2(OC1)O[C@H]1C[C@H]3[C@@H]4CC=C5C[C@@H](O)CC[C@]5(C)[C@H]4CC[C@]3(C)[C@H]1[C@@H]2C`, the Potency entry in assay [1], in assay [2], in assay [3], in assay [4], in assay [5] and in assay [6] was “inactive” throughout.

Regarding `Cc1ccccc1C#Cc1ccc(CCC(=O)O)cc1`, the Potency result in assay [1], in assay [2], in assay [4] and in assay [6] was “inactive” each time. In assay [3], the Potency is 4.26 µM (active).

As for `CN1C2CCC1CC(OC(=O)[C@H](CO)c1ccccc1)C2` (some centres not stated), the Potency result in assay [1], in assay [2], in assay [3], in assay [4], in assay [5] and in assay [6] was “inactive” each time.

On to `Cc1cc(C)c(CNC(=O)c2cc(-c3ccc(CN4CCOCC4)cc3)cc3c2cnn3C2CCCC2)c(=O)[nH]1`, for which the Potency result in assay [1], in assay [2], in assay [3], in assay [4] and in assay [6] was “inactive” throughout.

Turning to `C=C(C)C1CCC(C)C12CC(O)C1(C)OC1C2OC(=O)C(N)CCC(=O)O` (configuration not stated), the Potency entry in assay [1], in assay [2], in assay [3], in assay [4], in assay [5] and in assay [6] was “inactive” throughout.

In the case of `N[C@@]1(C(=O)O)CC[C@H]2[C@H](C(=O)O)[C@H]21`, the Potency result in assay [1], in assay [2], in assay [3], in assay [4], in assay [5] and in assay [6] was “inactive” throughout.

For `C=C1[C@H](OC(C)=O)[C@H]2[C@@H](OC(C)=O)[C@](C)(OC(C)=O)C[C@]2(OC(C)=O)C(=O)[C@H](C)/C=C/C(C)(C)C(=O)[C@H](OC(=O)C(C)CC)[C@H]1OC(C)=O` (some centres not stated), the Potency result in assay [1], in assay [2], in assay [3], in assay [4], in assay [5] and in assay [6] was “inactive” each time.

As to `CCOC(=O)c1cc(C#N)c(N2CCC(C(=O)NS(=O)(=O)Cc3ccccc3)CC2)nc1C`, the Potency entry in assay [1], in assay [2], in assay [3], in assay [4] and in assay [6] was “inactive” throughout.
